PubChem BioAssay
Calls of active or inactive are those of the source. Cut-off read from the data, not from the text of the source: active = inhibition above about 30%; inactive = the rest.

Test: growth suppression of yeast trafficking mutant, preliminary HTS, modulators of trafficking downstream of Golgi apparatus project, 1536-format plate, OD 615 nm (AID 637)
Details: yeast transport mutant growth, absorbance 615 nm, 18 h; hits give high values

inhibition, inactive:
CC1(C)NC(=O)N(CN2C(=O)NC(C)(C)C2=O)C1=O -1.11%, Cc1ccccc1NC(=O)C1CCC(C)(C(=O)O)C1(C)C (centres undefined) -7.3%, CC(C)[C@H](NC(=O)OC(C)(C)C)c1nnc(S(=O)(=O)Cc2c(F)cccc2Cl)o1 9.02%, CSC1CCCCC1(O)CSc1nc2c(cc1C#N)CCCC2 (centres undefined) -1.9%, Cc1cccc(NC(=O)CCn2ccnc2C)c1 0.79%, CCCSc1nnc(-c2ccccc2NC(=O)CC)c(=O)[nH]1 3.97%, Cc1ccc(S(=O)(=O)N2CCCC2C(=O)OCc2ccco2)cc1 (centres undefined) -7.62%, Cc1ccc(C2C(C#N)=C(N)Oc3cc4c(cc32)OCO4)cc1 (centres undefined) 1.27%, CCNc1oc(COc2ccccc2F)nc1C#N 1.43%, CC(C)Cc1nnc(NC(=O)CCC(=O)N2CCOCC2)s1 0.63%, Cc1cccc(OCC(=O)Nc2ccccc2N2CCN(C(=O)C(C)C)CC2)c1C 4.13%, CC1(C)NC(=O)N(CCOc2cccc(Cl)c2Cl)C1=O 10.2%, Cn1c(=O)[nH]c(=O)c2c1nc(NC1CCCCC1)n2CC(=O)NC1CCCCC1 5.87%, COc1ccc(Nc2ncc3c(n2)CC(c2ccc(OC)cc2)CC3=O)cc1 (centres undefined) 4.92%, COc1ccc(OC)c(Nc2ncnc3c2cnn3-c2ccccc2)c1 -5.87%, O=C(c1ccc(-c2ccccc2)cc1)N1CCC(C(=O)N2CCCC2)CC1 5.71%, Cc1cccc(NCc2ccccc2O)c1 -5.87%, CCCCC(CC)Cn1c2nc3ccccc3nc2c2c(=N)oc(C)nc21 (centres undefined) 1.59%, O=C(Sc1nnnn1C1CCCCC1)c1cccs1 3.81%, Cc1cc(=O)[nH]c2c1cnn2Cc1ccccc1 -3.33%, O=C(CN1CCOCC1)Nc1cccc(C(=O)Nc2cccc(C(F)(F)F)c2)c1 0%, CCOC(=O)CS(=O)(=O)c1nc(-c2ccccc2)cc(C(F)(F)F)n1 -0.63%, CCn1c(Cc2ccccc2)nnc1SCC(=O)Nc1nc2ccccc2s1 6.51%, CCOc1ccccc1N(CC(=O)N1CCOCC1)S(=O)(=O)c1ccccc1 -4.76%, O=C(Nc1ccc(Cl)cc1)N1CCSCC1 -0.16%, CC(=O)c1cccc(NS(=O)(=O)c2ccc3c(c2)oc(=O)n3C)c1 -1.9%, O=C1c2ccccc2C(=O)N1CCCCN1CCN(CCCCN2C(=O)c3ccccc3C2=O)CC1 6.98%, CCCC1CCC(C(=O)Nn2c(C)nc3ccccc3c2=O)CC1 (centres undefined) 0.95%, Cc1cnn(C(=S)NCc2ccco2)c1 -4.92%, Cc1ccccc1CN1CCN(CC(=O)NCc2ccco2)C1=O 4.92%, CC1(C)C2CCC1(CS(=O)(=O)NCc1ccc(C(=O)O)cc1)C(=O)C2 (centres undefined) 3.33%, Cc1cccc2cc(C#N)c(SCCN3CCCCC3)nc12 -0.18%, CC1(C)CC(=O)c2c(O)cc(O)cc2O1 -1.43%, Cc1nc(C)c(C(=O)C2=C(O)C(=O)N(CCN3CCOCC3)C2c2ccco2)s1 (centres undefined) 3.02%, Cc1cc(C(F)(F)F)nc(SCC(=O)NC2=NC(=O)C(C)S2)n1 (centres undefined) -7.3%, CN(c1cccc(NC(=O)COc2ccccc2)c1)S(C)(=O)=O 0.32%, Cc1noc(C)c1COc1cccc(C(=O)Oc2ccc3c(c2)OCO3)c1 1.75%, COc1ccc(N(CC(=O)Nc2ccccc2SC)S(C)(=O)=O)cc1OC 1.75%, Cc1cc(C)n(S(=O)(=O)c2cc(C(=O)O)c(Cl)cc2Cl)n1 4.29%
